PubChem BioAssay (NCATS)
Inconclusive results are not listed. Values without a mark were called inactive. Calls come from the whole dose curve; as a rule, active = well fitted inhibition curve with a large enough effect; inconclusive = small, poorly fitted or top-dose-only effect; inactive = flat fitted curve, though single readings scatter.

biological target: Aldehyde dehydrogenase, mitochondrial (Homo sapiens) (UniProt P05091); assay: qHTS for Inhibitors of the Aldehyde Dehydrogenase Family (ALDH2) Primary screen (AID 2061308); conditions: ALDH2 enzyme inhibition qHTS, 1536-well; series mostly up to 56 µM; activity change, negative = inhibition: at the top concentration;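 note: plate controls were vehicle for no effect and reference inhibitor for full effect; nearly all actives have a fitted effect of over 55% in size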

| SMILES | activity change, negative = inhibition |
| --- | --- |
| Cc1cc2c(s1)c1cnn(Cc3ccc(C(C)(C)C)cc3)c(=O)c1n2C | -6.51% |
| COc1ccc(C(=O)Nc2ccc(-c3nc4ccccc4[nH]3)cc2)cc1OC | -8.32% |
| COc1ccccc1OCCN1CC(COc2cccc3[nH]c4ccccc4c23)OCC1=O (stereo not given) | -0.905% |
| Cc1cc(C)nc(NC(=S)N2CCN(c3cccc4nccn34)CC2)c1 | -10.6% |
| CCOc1ccccc1-c1nnc2n1N=C(c1c(OC)cccc1OC)CS2 | 7.79% |
| Cc1ccc(NS(=O)(=O)c2ccc3c(c2)CCC(=O)N3C)cc1Cl | 12.5% |
| O=C(Cc1ccc(Cl)c(Cl)c1)Nc1ccc([S+](=O)([O-])Nc2ccc([N+](=O)[O-])cc2)cc1 | -11.3% |
| Nc1cccc([S+](=O)([O-])N2CCCN([S+](=O)([O-])c3cccc(N)c3)CC2)c1 | 4.45% |
| Cc1ccc(OCCn2c(CCNC(=O)c3c(F)cccc3F)nc3ccccc32)cc1 | 7.28% |
| Cc1cc(C)nc(NC(=S)N2CCN(c3nsc4ccccc34)CC2)c1 | -8.2% |
| CC(C)(C)Cc1nnc(NC(=O)CSc2ccccc2)s1 | -10.2% |
| Cc1cc(NS(=O)(=O)c2ccc(NC(=O)Cc3ccc(Cl)cc3)cc2)no1 | 2.45% |
| Cc1cc(Nc2ncc3cc(-c4c(Cl)cccc4Cl)c(=O)n(C)c3n2)ccc1F | 1.66% |
| O=S(=O)(c1ccc2c(c1)OCCO2)N1CCN(S(=O)(=O)c2ccc(F)c(F)c2F)CC1 | 1.51% |
| NCCC(=O)Nc1cccc(-c2nn3c(=O)cc(N4CCNCC4)nc3s2)c1 | 11.3% |
| CNc1oc(-c2ccc(F)cc2)nc1C#N | 10.1% |
| O=C(OCC#CCSc1nnc(-c2cccc3ccccc23)o1)c1csc2ccccc12 | 7.28% |
| N#Cc1nc(-c2cccc3ccccc23)oc1NCC#CCOC(=O)c1cccs1 | 8.48% |
| Cc1ccc(-c2ccc(=O)n(CCN)n2)cc1 | 8.74% |
| COc1cccc(CCN2C(=O)c3ccccc3NC2c2ccc(OC)c(COc3c(C)cc(NC(C)=O)cc3C)c2)c1 (stereo not given) | -12% |

| SMILES | activity change, negative = inhibition |
| --- | --- |
| COC(=O)C1=C(C)NC(COC(N)=O)=C(C(=O)OC(C)C)C1c1cccc(Cl)c1Cl (stereo not given) | -13.7% |
| CC(C)c1ccccc1-c1nc(NCc2ccc(-c3cccnc3)cc2)c2sccc2n1 | 0.138% |
| COc1ccc(NC(=O)C(OC(=O)CNC(=O)c2ccccc2)c2ccccc2)c(C)c1 (stereo not given) | 15% |
| O=C1CCCC2=C1C(c1cccnc1)N=C(Nc1nc3ccccc3o1)N2 (stereo not given) | 0.1% |
| N#Cc1ccc(C[C@@H](NS(=O)(=O)c2ccc(C(=O)O)cc2)C(=O)O)cc1 | -4.94% |
| CC[C@H]1OC(=O)[C@H](C)[C@@H](O[C@H]2C[C@@](C)(OC)[C@@H](O)[C@H](C)O2)[C@H](C)[C@@H](O[C@@H]2O[C@H](C)C[C@H](N(C)C)[C@H]2O)[C@](C)(O)C[C@@H](C)/C(=N/OCOCCOC)[C@H](C)[C@@H](O)[C@]1(C)O | 50.5% |
| CN(C)c1ccc(-c2cc(O)c3ncccc3c2)cc1 | -20.5% |
| Oc1cccc2c(-c3nn[nH]n3)ccnc12 | -20.5% |
| CC(C)c1ccccc1-c1nc2c(c(NCc3ccc(-c4cccnc4)cc3)n1)CNC2 | 100% |
| COc1ccc(-c2ccc3ncnc(N(C)Cc4csc(C)n4)c3c2)cc1OC | 5.17% |
| O=S1(=O)N=C(Oc2ccccc2-c2ccccc2)c2ccccc21 | -3.82% |
| O=C(O)c1cccc(-c2cccc(-c3nn4c(=O)cc(N5CCNCC5)nc4s3)c2)c1 | -36.2% |
| COC(=O)c1ccc2c(c1)/C(=C/c1cc(Br)c(O)c(Br)c1)C(=O)N2 | -28.5% |
| CC(=O)Nc1sc2c(c1-c1cccc3c1sc1ccccc13)CCNC2 | -11.7% |
| Oc1ccc(CCc2ccccc2)c2cccnc12 | 0.919% |
| Cc1ccc(S(=O)(=O)Nc2cnccc2C(=O)Nc2nc(-c3ccc(Oc4ccccc4)cc3)cs2)cc1 | -1.59% |
| CCC(=O)NC(c1cc(Cl)c2cccnc2c1O)C1CC1 (stereo not given) | -2.03% |
| COc1ccc(-c2nnc3n2N=C(c2c(OC)cccc2OC)CS3)c(OC)c1 | 6.41% |
| Cc1cc(C)n2ncc(C(=O)Nc3ccccc3Sc3ccccc3)c2n1 | 6.46% |
| COc1ccc(NC(=O)c2cc(-c3ccc(C)c(C)c3)nc3ccccc23)cc1 | 2.28% |
